Source: PubChem (National Center for Advancing Translational Sciences (NCATS))
Tau fluor counter: counter-screen for tau fibril formation inhibitors | tau K18 P301L Alexa594 fluorescence, heparin fibrillization | Potency, µM (highest dose often 57.7 µM), inactives show at the highest dose activity change, negative = decrease | 280,000 tested, 0.93% active | AID 1463; note: nearly all actives have a fitted effect of over 55% in size
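Human K18 P301L tau (15 uM unlabeled plus 0.24 uM Alexa 594-labeled, final) in 100 mM sodium acetate pH 7 was mixed with compound and 20 uM heparin and incubated 6 hr at 37 C.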
Tau fibril FP: tau fibrillization inhibition (FP); K18 P301L tau heparin fibrillization, Alexa594 FP, 6 h; Potency, µM (doses to about 57.7 µM), without a hit: at the highest dose activity, negative = inhibition, hits mostly inhibitors; 280,000 tested, 0.39% active; note: nearly all actives have a fitted effect of over 55% in size
Target sequence (P10636 561-689 P618L limits assumed): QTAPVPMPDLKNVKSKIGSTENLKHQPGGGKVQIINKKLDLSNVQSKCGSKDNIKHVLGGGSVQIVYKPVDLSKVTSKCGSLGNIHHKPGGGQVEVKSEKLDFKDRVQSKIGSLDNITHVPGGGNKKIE
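Read-out: fluorescence polarization of Alexa 594-labeled tau (0.24 uM), 555 nm excitation, 632 nm emission. Mixtures held 15 uM unlabeled K18 P301L, compound and 20 uM heparin, pH 7 acetate buffer, incubated 6 hr at 37 C.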
ALDH1A1 inh: inhibitors of human aldehyde dehydrogenase 1A1; Purified ALDH1A1, NADH fluorescence, propionaldehyde substrate; P00352; 220,000 tested, 7.3% active; Potency, µM (series often up to 75.3 µM), inactives show top-dose activity, negative = inhibition, usual class: inhibitors; AID 1030; active = well fitted inhibition curve with a large enough effect, not every such curve was filed as active; inconclusive = small, poorly fitted or top-dose-only effect, or another doubt; inactive = no such curve, though single readings can be large or run the other way;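 note: plate controls were no enzyme wells and a reference inhibitor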
Target sequence (P00352 whole entry, looked up): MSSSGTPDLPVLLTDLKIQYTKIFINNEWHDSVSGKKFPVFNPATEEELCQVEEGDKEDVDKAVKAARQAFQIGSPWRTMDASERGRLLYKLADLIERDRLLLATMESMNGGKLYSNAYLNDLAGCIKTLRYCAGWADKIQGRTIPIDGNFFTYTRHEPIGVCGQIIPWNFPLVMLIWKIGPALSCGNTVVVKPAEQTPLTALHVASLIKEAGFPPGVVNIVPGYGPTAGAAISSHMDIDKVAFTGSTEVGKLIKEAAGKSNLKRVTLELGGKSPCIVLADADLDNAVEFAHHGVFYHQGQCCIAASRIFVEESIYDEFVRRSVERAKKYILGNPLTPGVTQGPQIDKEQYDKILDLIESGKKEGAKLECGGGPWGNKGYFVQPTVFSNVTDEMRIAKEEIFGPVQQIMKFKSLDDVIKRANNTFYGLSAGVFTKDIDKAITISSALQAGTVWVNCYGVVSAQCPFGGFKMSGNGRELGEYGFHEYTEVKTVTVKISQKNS
NPSR antagonist: blocks cAMP signaling of the human neuropeptide S receptor; CHO-NPSR cells, cAMP TR-FRET, antagonist mode; Potency, µM (titrated, usually from 38.3 µM), for inactives: top-dose activity change, negative = inhibition, hits mostly inhibitors; 220,000 tested, 1% active; AID 1461; note: nearly all actives have a fitted effect of over 50% in size
HPGD block: inhibitors of human 15-hydroxyprostaglandin dehydrogenase (HPGD); P15428; purified HPGD, NADH fluorescence kinetic, PGE2 substrate; Potency, µM, inactives show top-dose activity change, negative = inhibition, usual class: inhibitors; 150,000 tested, 4.3% active; active = well fitted inhibition curve with a large enough effect, not every such curve was filed as active; inconclusive = small, poorly fitted or top-dose-only effect, or another doubt; inactive = no such curve, though single readings can be large or run the other way
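20 nM HPGD preincubated 15 min at room temperature with compound in 50 mM Tris-HCl pH 8, 0.01% Tween 20. Started with 1 mM NAD+ and 30 uM prostaglandin E2; NADH fluorescence (360/450 nm) read 5 times over 30-s intervals, last minus first.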
Tau fibril ThT: tau fibrillization inhibition (ThT binding). P10636. recombinant tau K18 P301L (four-repeat tau fragment), heparin-induced fibrillization, ThT fluorescence. Potency, µM (series often up to 57.4 µM), without a hit: at the top dose activity, negative = inhibition, actives largely listed as inhibitors. 270,000 tested, 2.1% active; note: nearly all actives have a fitted effect of over 55% in size
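Heparin-induced fibrillization of the P301L-mutant K18 repeat-domain fragment of human tau was followed by ThT binding in quantitative high-throughput format.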
Starred values were filed as active, the others as inactive; [ ] = remark or other dose. In the library only some 9.5% were active in any assay of this set; here they are far more common. Unless noted, calls come from the whole dose curve; as a rule, active = well fitted curve in the direction sought with a large enough effect; inconclusive = small, poorly fitted or top-dose-only effect, or another doubt; inactive = no such curve, though single readings can be large; an effect the other way counts as inactive or inconclusive. Unless noted, % is set by controls: 0 for no effect and ±100 for the full control effect; potency is the fitted concentration of half-maximal effect.

What do the screens show for `Cc1ccc(NC(=O)Nc2nnc(CSCCOc3ccc(Cl)cc3)s2)cc1`?
Tau fluor counter: -25%; Tau fibril FP: inconclusive; ALDH1A1 inh: 10%; NPSR antagonist: 15%; HPGD block: -6%; Tau fibril ThT: -3%

How did CCOC(=O)N1CCN(C(=O)C(C)(C)Oc2ccc(Cl)cc2)CC1 do in these assays?
Tau fluor counter: -7%; Tau fibril FP: -4%; ALDH1A1 inh: inconclusive; NPSR antagonist: -11%[46.1 µM]; HPGD block: -6%; Tau fibril ThT: -3%

What do the screens show for `O=C(CSc1nnnn1-c1ccccc1)NC(=O)Nc1ccc2c(c1)OCCO2`?
Tau fluor counter: -22%; Tau fibril FP: 7%; ALDH1A1 inh: inconclusive; NPSR antagonist: -23%[46.1 µM]; HPGD block: -7%; Tau fibril ThT: 3%

What do the screens show for `Cc1cccc(OCC(=O)Nc2cccc(C(=O)Nc3ccccc3C(=O)O)c2)c1`?
Tau fluor counter: 10%; Tau fibril FP: 3%; ALDH1A1 inh: 5.6µM*; NPSR antagonist: 0%; HPGD block: inconclusive; Tau fibril ThT: 10%

Results for COc1ccccc1C(=O)NCC(=O)n1nc(C)cc1C ?
Tau fluor counter: 2%; Tau fibril FP: 0%; ALDH1A1 inh: 9%; NPSR antagonist: -1%[46.1 µM]; HPGD block: -17%; Tau fibril ThT: -5%

What do the screens show for `CCOc1ccc(CNC(=O)C2Cc3ccccc3N2C(=O)CC)cc1` (stereo unspecified)?
Tau fluor counter: 1%; Tau fibril FP: 2%; Tau fibril ThT: -2%

What do the screens show for `CCc1ccc2ncc3c(-c4ccc(C)cc4)nn(CC(=O)Nc4ccc(C)cc4)c3c2c1`?
Tau fluor counter: 1%; Tau fibril FP: -10%; Tau fibril ThT: 2%

Results for Cn1cnnc1SCC(=O)OCN1C(=O)c2ccccc2C1=O ?
Tau fluor counter: 2%; Tau fibril FP: -2%; ALDH1A1 inh: 0%; NPSR antagonist: -3%[46.1 µM]; HPGD block: -7%; Tau fibril ThT: -1%

What do the screens show for `CC(=O)/C(=N/Nc1cccc(Cl)c1)N1CCOCC1`?
Tau fluor counter: -18%; Tau fibril FP: -1%; ALDH1A1 inh: 13µM*; NPSR antagonist: inconclusive; HPGD block: -27%; Tau fibril ThT: -12%

Results for COCCn1c(C)cc(/C=C2/SC(=O)N(C(C)C(=O)OC)C2=O)c1C (stereo unspecified) ?
Tau fluor counter: -28%; Tau fibril FP: 5%; NPSR antagonist: -43%; Tau fibril ThT: -15%

What do the screens show for `O=C(CSc1nnnn1-c1ccc(O)cc1)Nc1cccc(S(=O)(=O)N2CCCC2)c1`?
Tau fluor counter: inconclusive; Tau fibril FP: -11%; ALDH1A1 inh: -1%; NPSR antagonist: -14%[46.1 µM]; HPGD block: -6%; Tau fibril ThT: -5%

Results for COc1ccc(CNC[C@@H](CCCCN(C)Cc2ccc(OC)cc2)N2C[C@H](c3ccccc3)N(CCc3ccc(Cl)c(Cl)c3)C(=O)C2=O)cc1 ?
Tau fluor counter: -12%; Tau fibril FP: -6%; ALDH1A1 inh: inconclusive; NPSR antagonist: inconclusive; Tau fibril ThT: inconclusive

Results for COc1ccc(OC)c(C2C3=C(N=C4SCC(=O)N42)c2ccccc2CC3)c1 (stereo unspecified) ?
Tau fluor counter: -20%; Tau fibril FP: inconclusive; ALDH1A1 inh: inconclusive; NPSR antagonist: inconclusive; HPGD block: 22µM*; Tau fibril ThT: inconclusive

Results for COc1cccc(NC(=O)CSc2nc3ccc(NC(=O)c4ccco4)cc3s2)c1 ?
Tau fluor counter: 16µM*[quencher]; Tau fibril FP: inconclusive; Tau fibril ThT: 9%

Results for CCOc1ccc(NC(=O)CN2CCN(CC(=O)Nc3ccc4c(c3)OCCO4)CC2)cc1 ?
Tau fluor counter: -3%; Tau fibril FP: -7%; ALDH1A1 inh: 8.9µM*; NPSR antagonist: -20%[46.1 µM]; HPGD block: -15%; Tau fibril ThT: -2%

Results for C#CCCCO/N=C1/C[C@@H](O)[C@@H](O)[C@@H]2[C@@H]3C(=O)N([C@@H](C)c4ccccc4)C(=O)[C@H]3CC[C@H]12 ?
Tau fluor counter: -15%[11.6 µM]; Tau fibril FP: -13%[11.6 µM]; ALDH1A1 inh: 10%[13.5 µM]; Tau fibril ThT: -9%[11.5 µM]

How did CCN(CC)S(=O)(=O)c1ccc(NC(=O)Cn2c(=O)sc3ccccc32)cc1 do in these assays?
Tau fluor counter: inconclusive; Tau fibril FP: inconclusive; ALDH1A1 inh: -15%; NPSR antagonist: -16%[46.1 µM]; HPGD block: -10%; Tau fibril ThT: -4%

What do the screens show for `CCn1c2ccccc2c2cc(NC(=O)COc3ccc(C)c(C)c3)ccc21`?
Tau fluor counter: -21%; Tau fibril FP: 1%; Tau fibril ThT: inconclusive

How did Cc1ccc(Cn2c(SCCN3CCCCC3)nc3c2c(=O)[nH]c(=O)n3C)cc1 do in these assays?
Tau fluor counter: -14%; Tau fibril FP: -3%; ALDH1A1 inh: inconclusive; NPSR antagonist: 21%; HPGD block: 28µM*; Tau fibril ThT: -13%

What do the screens show for `Cn1c(C(=O)N2CCc3ccccc3C2)cc2oc3ccccc3c21`?
Tau fluor counter: -19%; Tau fibril FP: -1%; ALDH1A1 inh: -8%; NPSR antagonist: -13%; HPGD block: 0.71µM*; Tau fibril ThT: inconclusive

How did CCCCCCCN1C2=NCCCN2c2ccccc21 do in these assays?
Tau fluor counter: 2%; Tau fibril FP: 2%; ALDH1A1 inh: inconclusive; NPSR antagonist: -21%; Tau fibril ThT: -4%

How did O=C(CCNc1cccc(Cl)c1)c1cccs1 do in these assays?
Tau fluor counter: inconclusive; Tau fibril FP: inconclusive; ALDH1A1 inh: 1.3µM*; NPSR antagonist: -4%[46.1 µM]; HPGD block: -12%; Tau fibril ThT: inconclusive

What do the screens show for `CN(C)c1ccc(C(=S)N2CCN(Cc3ccccc3)CC2)cc1`?
Tau fluor counter: -19%; Tau fibril FP: -8%; ALDH1A1 inh: 32µM*; NPSR antagonist: 44%; Tau fibril ThT: -5%

What do the screens show for `CCC1=NN2C(=N)/C(=C\c3ccc(SCc4ccco4)o3)C(=O)N=C2S1`?
Tau fluor counter: -29%; Tau fibril FP: 6%; ALDH1A1 inh: -11%; NPSR antagonist: -9%[46.1 µM]; HPGD block: -23%; Tau fibril ThT: 10µM*

Results for N#CC1=C(N)Oc2c(O)cc3ccccc3c2C1c1ccsc1 (stereo unspecified) ?
Tau fluor counter: 16µM*[quencher]; Tau fibril FP: inconclusive; ALDH1A1 inh: 16%; NPSR antagonist: -44%; HPGD block: -2%; Tau fibril ThT: inconclusive

How did COCCCNc1nc2c(S(=O)(=O)c3ccc(C)c(C)c3)nnn2c2ccc(Cl)cc12 do in these assays?
Tau fluor counter: inconclusive; Tau fibril FP: inconclusive; Tau fibril ThT: -4%

How did O=C(CCN1C(=O)C2C3C=CC(C3)C2C1=O)N1CCN(c2cccc(Cl)c2)CC1 (stereo unspecified) do in these assays?
Tau fluor counter: -3%; Tau fibril FP: 6%; ALDH1A1 inh: 7.9µM*; NPSR antagonist: -10%[46.1 µM]; HPGD block: -13%; Tau fibril ThT: -7%
